According to PubChem BioAssay (Tox21):
“And” between values parts separate entries of the source, which are not always exact repeats. Identical values can stand only once. Results filed as inconclusive are left out. Some compounds were tested as several samples or in several runs, with calls that do not always agree. The source made the active and inactive calls. The call rests on the fitted dose curve.

Tests used:
[1] = biological target: Acetylcholinesterase (Homo sapiens) (UniProt P22303); experiment: Acetylcholinesterase (AChE) small molecule antagonists: colormetric cell-based qHTS assay (AID 1347395); further: nearly all actives have a fitted effect of over 30% in size; further: potency means the concentration at half of the fitted maximal effect
Acetylcholinesterase (Homo sapiens), sequence (P22303 whole entry, looked up): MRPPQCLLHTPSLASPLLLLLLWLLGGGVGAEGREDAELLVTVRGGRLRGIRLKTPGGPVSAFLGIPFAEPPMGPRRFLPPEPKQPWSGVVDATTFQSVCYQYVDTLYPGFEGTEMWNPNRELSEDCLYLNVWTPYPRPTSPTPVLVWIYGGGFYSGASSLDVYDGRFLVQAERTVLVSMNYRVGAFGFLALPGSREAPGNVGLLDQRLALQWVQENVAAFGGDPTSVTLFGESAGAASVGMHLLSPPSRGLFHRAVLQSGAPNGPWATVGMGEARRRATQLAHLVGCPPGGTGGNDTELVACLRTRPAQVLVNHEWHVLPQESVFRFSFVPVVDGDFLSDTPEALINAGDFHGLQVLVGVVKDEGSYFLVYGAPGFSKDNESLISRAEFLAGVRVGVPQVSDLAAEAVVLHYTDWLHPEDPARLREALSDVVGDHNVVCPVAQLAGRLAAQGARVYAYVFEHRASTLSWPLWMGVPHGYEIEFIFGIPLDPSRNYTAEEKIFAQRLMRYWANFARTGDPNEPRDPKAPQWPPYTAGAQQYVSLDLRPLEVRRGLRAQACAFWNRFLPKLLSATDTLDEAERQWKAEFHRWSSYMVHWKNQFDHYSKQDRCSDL
In short: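 Neuroblastoma line SH-SY5Y supplied the enzyme; cells were preincubated with compound for 30 min at 37 C and 5% CO2. Acetylthiocholine with DTNB was then added for 90 min at 37 C, and thiocholine was measured by colour.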

[2] = biological target: Acetylcholinesterase (Homo sapiens) (UniProt P22303); experiment: Acetylcholinesterase (AChE) small molecule antagonists: enzyme-based qHTS assay (AID 1347397); settings: Potency: AChE enzyme activity inhibition; outcome: AChE enzyme activity inhibition; further: nearly all actives have a fitted effect of over 55% in size; further: potency means the concentration at half of the fitted maximal effect
In short: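 rhAChE 50 mU/mL (dispensed) + cpd or DMSO, 30 min RT; add DTNB/acetylthiocholine cocktail, 10 min RT; colorimetric thiocholine readout. qHTS, 1536-well format.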

[3] = biological target: Acetylcholinesterase (Homo sapiens) (UniProt P22303); experiment: Acetylcholinesterase (AChE) small molecule antagonists: fluorescence cell-based qHTS assay (AID 1347398); settings: Potency: AChE activity; outcome: AChE activity; further: nearly all actives have a fitted effect of over 50% in size; further: potency means the concentration at half of the fitted maximal effect
In short: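 Read-out is Thiolite Green fluorescence at Ex/Em = 490/520 nm, formed by reaction with thiocholine released when cellular AChE in SH-SY5Y cells hydrolyzes acetylthiocholine. Compounds were preincubated 30 min at 37 C before substrate.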

[4] = biological target: Acetylcholinesterase (Homo sapiens) (UniProt P22303); experiment: Acetylcholinesterase (AChE) small molecule antagonists: enzyme-based qHTS assay with human liver microsomes (AID 1347399); settings: Potency: qHTS inhibition; outcome: qHTS inhibition; further: nearly all actives have a fitted effect of over 60% in size
In short: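 Recombinant human AChE (50 mU/mL in the enzyme mix) and human liver microsomes (0.25 mg/mL final) were preincubated with compound and NADPH (0.25 mg/mL final) for 30 min at 37 C. Acetylthiocholine/DTNB was then added; thiocholine was read colorimetrically after 10 min at room temperature.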
On the % scale 0 is the no-effect control and ±100 the full control effect.

CS(C)(=O)=O
inactive: Potency [1] | Potency [2] | Potency [3] | Potency [4]

O=C(c1ccccc1)c1ccc(Cl)cc1
inactive: Potency [1] | Potency [2] | Potency [3] | Potency [4]

CC(O)(c1ccc(Cl)cc1)c1ccc(Cl)cc1
inactive: Potency [1] | Potency [2] | Potency [3] | Potency [4]

CC(C)Nc1ccccc1
inactive: Potency [1] | Potency [2] | Potency [3] | Potency [4]

O=C(c1ccccc1O)c1ccccc1O
inactive: Potency [1] | Potency [2] | Potency [3] | Potency [4]

CCCCNC(=S)NCCCC
inactive: Potency [1] | Potency [2] | Potency [3] | Potency [4]

C/C=C/C(=O)OCC(C)C
inactive: Potency [1] | Potency [2] | Potency [3] | Potency [4]

O=c1n(CCO)c(=O)n(CCO)c(=O)n1CCO
inactive: Potency [1] | Potency [2] | Potency [3] | Potency [4]

CCOC(=O)c1ccc(OCCN2C[C@H](O)[C@@H](O)[C@H](O)[C@H]2CO)cc1
inactive: Potency [1] | Potency [2] | Potency [3] | Potency [4]

COc1ccc(NC(C)=O)cc1N
inactive: Potency [1] | Potency [2] | Potency [3] | Potency [4]

Cc1ccc(C)c(O)c1C
inactive: Potency [1] | Potency [2] | Potency [3] | Potency [4]

CC(C)=CCC/C(C)=C/CC/C(C)=C/CO
inactive: Potency [1] | Potency [2] | Potency [3] | Potency [4]

Cc1c(Cl)cccc1Cl
inactive: Potency [1] | Potency [2] | Potency [3] | Potency [4]

Cc1ccccc1C(=O)Nc1ccc(C(=O)N2CCCC(N(C)C)c3ccccc32)cc1 (stereo not given)
inactive: Potency [1] | Potency [2] | Potency [3] | Potency [4]

Nc1ncnc2c1ncn2[C@@H]1O[C@H](COP(=O)(O)O)[C@@H](O)[C@H]1O
inactive: Potency [1] | Potency [2] | Potency [3] | Potency [4]

COc1ccc(-c2cc(C(F)F)nn2-c2ccc(S(N)(=O)=O)cc2)cc1F
inactive: Potency [1] | Potency [2] | Potency [3] | Potency [4]

CC1=CC(C)C(C=O)CC1 (stereo not given)
inactive: Potency [1] | Potency [2] | Potency [3] | Potency [4]

CCCCC1CCC(=O)O1 (stereo not given)
inactive: Potency [1] | Potency [2] | Potency [3] | Potency [4]

O=c1[nH]cnc2c1ncn2[C@@H]1O[C@H](CO)[C@@H](O)[C@H]1O
inactive: Potency [1] | Potency [2] | Potency [3] | Potency [4]

COC[C@H](c1ccc(C(F)(F)F)cc1)N1CCN(C2(C)CCN(C(=O)c3c(C)ncnc3C)CC2)C[C@H]1C
inactive: Potency [1] | Potency [2] | Potency [3] | Potency [4]

CCCCCCCC(=O)O
inactive: Potency [1] | Potency [2] | Potency [3] | Potency [4]

CCO[Si](CC(C)C)(OCC)OCC
inactive: Potency [1] | Potency [2] | Potency [3] | Potency [4]

Nc1c(S(=O)(=O)O)cc(Br)c2c1C(=O)c1ccccc1C2=O
inactive: Potency [1] | Potency [2] | Potency [3] | Potency [4]

COC(=O)c1ccc([N+](=O)[O-])cc1
inactive: Potency [1] | Potency [2] | Potency [3] | Potency [4]

O=c1[nH]c(=O)n([C@H]2C[C@H](O)[C@@H](CO)O2)cc1F
inactive: Potency [1] | Potency [2] | Potency [3] | Potency [4]

NC(=O)C(=O)N/N=C/c1ccc([N+](=O)[O-])o1
inactive: Potency [1] | Potency [2] | Potency [3] | Potency [4]

CCCCC(CC)COC(=O)CCCCCCCC(=O)OCC(CC)CCCC (stereo not given)
inactive: Potency [1] | Potency [2] | Potency [3] | Potency [4]

O=c1[nH][nH]c2ccccc12
inactive: Potency [1] | Potency [2] | Potency [3] | Potency [4]

COc1ccc(-c2coc3cc(O)cc(O)c3c2=O)cc1
inactive: Potency [1] | Potency [2] | Potency [3] | Potency [4]

Cn1cnc([N+](=O)[O-])c1Sc1ncnc2nc[nH]c12
inactive: Potency [1] | Potency [2] | Potency [3] | Potency [4]

CCCCCNCCCCC
inactive: Potency [1] | Potency [2] | Potency [3] | Potency [4]

CCOc1ccc2nc(S(N)(=O)=O)sc2c1
inactive: Potency [1] | Potency [2] | Potency [3] | Potency [4]

OC(CCN1CCCCC1)(c1ccccc1)C1CCCCC1 (stereo not given)
inactive: outcome [1] | outcome [2] | outcome [3] | outcome [4]

CC(C)CCO
inactive: Potency [1] | Potency [2] | Potency [3] | Potency [4]

Cc1cccc(C)c1OCC(=O)N[C@@H](Cc1ccccc1)[C@@H](O)C[C@H](Cc1ccccc1)NC(=O)[C@H](C(C)C)N1CCCNC1=O
inactive: Potency [1] | Potency [2] | Potency [3] | Potency [4]

CCC(C)(C)c1ccc(CC(C)CN2C[C@@H](C)O[C@@H](C)C2)cc1 (stereo not given in full)
inactive: Potency [1] | Potency [2] | Potency [3] | Potency [4]

O=[N+]([O-])c1cccc(C(F)(F)F)c1
inactive: Potency [1] | Potency [2] | Potency [3] | Potency [4]

C=CC(=O)OCCOCCOCC
inactive: Potency [1] | Potency [2] | Potency [3] | Potency [4]

Cc1cc(C)nc(NS(=O)(=O)c2ccc(N)cc2)n1
inactive: Potency [1] | Potency [2] | Potency [3] | Potency [4]

Cc1ccc(-n2nc(C(C)(C)C)cc2NC(=O)Nc2ccc(OCCN3CCOCC3)c3ccccc23)cc1
inactive: Potency [1] | Potency [2] | Potency [3] | Potency [4]

CN(C)c1ccc(C(=C2C=CC(=[N+](C)C)C=C2)c2ccc(N(C)C)cc2)cc1
active: Potency [1] 70.6 µM | Potency [2] 25.1 µM and 35.6 µM and 30.9 µM | Potency [3] 19.9 µM and 44.8 µM and 15.5 µM
inactive: Potency [4]

CC1(C)C(=O)N(Cl)C(=O)N1Cl
inactive: Potency [1] | Potency [2] | Potency [3] | Potency [4]

O=[N+]([O-])c1ccc(Oc2ccc([N+](=O)[O-])cc2)cc1
inactive: Potency [1] | Potency [2] | Potency [3] | Potency [4]

C=CCCCCCCCCCC
inactive: Potency [1] | Potency [2] | Potency [3] | Potency [4]

CCCCCCCCC(=O)O
inactive: Potency [2] | Potency [3] | Potency [4]
3.07 µM (active) and inactive: Potency [1]

O=C[O][Al]([O]C=O)[O]C=O
inactive: Potency [1] | Potency [2] | Potency [3] | Potency [4]

ClC(c1ccccc1)(c1ccccc1)c1ccccc1
inactive: Potency [1] | Potency [2] | Potency [3] | Potency [4]

O=C(O[C@@H](C(=O)O)[C@@H](OC(=O)c1ccccc1)C(=O)O)c1ccccc1
inactive: Potency [1] | Potency [2] | Potency [3] | Potency [4]

C=CC(C)(O)CCC=C(C)C (stereo not given)
inactive: Potency [1] | Potency [2] | Potency [3] | Potency [4]

CO[C@@]1(NC(=O)CSC[C@@H](N)C(=O)O)C(=O)N2C(C(=O)O)=C(CSc3nnnn3C)CS[C@@H]21
inactive: Potency [1] | Potency [2] | Potency [3] | Potency [4]

Cc1cn([C@H]2C[C@H](N=[N+]=[N-])[C@@H](CO)O2)c(=O)[nH]c1=O
inactive: Potency [1] | Potency [2] | Potency [3] | Potency [4]

OCCSc1ccccc1
inactive: Potency [1] | Potency [2] | Potency [3] | Potency [4]

CO/N=C(/C(=O)N[C@@H]1C(=O)N2C(C(=O)O)=C(COC(N)=O)CS[C@H]12)c1ccco1
inactive: Potency [1] | Potency [2] | Potency [3] | Potency [4]

CCCCCCCCCCCCCCCCCCOCCO
inactive: activity, negative = inhibition [1] 0.0969% [at 23.6 µM] | activity change, negative = inhibition [2] 1.34% [at 23.6 µM] | activity change, negative = inhibition [3] -1.79% [at 23.8 µM] | activity change, negative = inhibition [4] 0.112% [at 23.6 µM]

O=C(Cl)c1ccc([N+](=O)[O-])cc1
inactive: Potency [1] | Potency [2] | Potency [3] | Potency [4]

CCOC(=O)c1ccccc1C
inactive: Potency [1] | Potency [2] | Potency [3] | Potency [4]

C=CC(=O)NC(C)C
inactive: Potency [1] | Potency [2] | Potency [3] | Potency [4]

C/C=C/C=C/CCCCCCCO
inactive: Potency [1] | Potency [2] | Potency [3] | Potency [4]

C[Si](C)O[Si](C)(C)O[Si](C)(C)O[Si](C)C
inactive: Potency [1] | Potency [2] | Potency [3] | Potency [4]

CC(C)(O)c1coc(S(=O)(=O)NC(=O)Nc2c3c(cc4c2CCC4)CCC3)c1
inactive: Potency [1] | Potency [2] | Potency [3] | Potency [4]
